Bioassay records from PubChem BioAssay.
Most compounds without a hit are left out; they make up all but 1.8% or so of the library.
Nox1 inhibitor: blocks human NADPH oxidase 1 activity. AID 1792. inhibition, % at 6.7 µM. Q9Y5S8. actives 0.81% (n = 16,000). HT29 cells, luminol chemiluminescence ROS
Target sequence (Q9Y5S8 whole entry, looked up): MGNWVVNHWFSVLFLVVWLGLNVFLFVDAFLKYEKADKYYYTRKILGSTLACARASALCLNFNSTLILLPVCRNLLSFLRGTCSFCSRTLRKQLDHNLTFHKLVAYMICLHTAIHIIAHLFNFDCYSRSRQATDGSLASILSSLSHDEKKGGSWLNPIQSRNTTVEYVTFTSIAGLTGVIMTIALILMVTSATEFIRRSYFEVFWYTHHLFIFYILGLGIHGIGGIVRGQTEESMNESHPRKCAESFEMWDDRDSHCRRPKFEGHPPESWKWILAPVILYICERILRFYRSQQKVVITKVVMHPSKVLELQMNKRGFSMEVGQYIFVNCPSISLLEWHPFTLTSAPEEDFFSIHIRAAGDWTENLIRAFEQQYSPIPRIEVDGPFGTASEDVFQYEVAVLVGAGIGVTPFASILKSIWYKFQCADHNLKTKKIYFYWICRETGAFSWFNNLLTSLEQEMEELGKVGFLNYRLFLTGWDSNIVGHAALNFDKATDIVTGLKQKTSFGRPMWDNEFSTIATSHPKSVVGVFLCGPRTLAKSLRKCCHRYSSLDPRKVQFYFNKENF
luminol inh ctr: counter-screen for Nox1 inhibitors: inhibitors of luminol chemiluminescence. inhibition, % at 6.7 µM. actives 0.4% (n = 16,000). HRP/luminol/H2O2 chemiluminescence counterscreen. AID 1823; note: reference of the scale not given here
NOTCH agonist: activates NOTCH signaling in reporter cells; actives 0.4% (n = 15,000); activation, % at 2.5 µM; NOTCH signaling luciferase reporter cells, luminescence; in the data active = activation above about 2.2%
A number is an active result. Cut-off read from the data, not from the text of the source, unless noted: active = inhibition above about 75%; inactive = the rest.

Screening Cc1cc(C(=O)NNC(=O)c2ccco2)nn1C(C)(C)C returned Nox1 inhibitor inactive, luminol inh ctr inactive and NOTCH agonist inactive.
Screening c1n[nH]c(SCCSc2ncn[nH]2)n1 returned Nox1 inhibitor inactive, luminol inh ctr inactive and NOTCH agonist inactive.
O=[N+]([O-])c1cc(Br)cnc1Sc1n[nH]c(-c2ccccc2)n1 was read as Nox1 inhibitor inactive, luminol inh ctr 99 and NOTCH agonist inactive.
`O=C(NCc1csc(-c2cccs2)n1)C1=Cc2ccccc2OC1` gave Nox1 inhibitor inactive, luminol inh ctr inactive and NOTCH agonist inactive.
CC1(C)NC(=O)N(CNc2ccc(F)cc2)C1=O was read as Nox1 inhibitor inactive, luminol inh ctr inactive and NOTCH agonist inactive.
CCC/C(O)=C(\C=Nc1ccccc1C(=O)OC)C(=O)OCC was read as Nox1 inhibitor inactive, luminol inh ctr inactive and NOTCH agonist inactive.
`O=[N+]([O-])c1ccc(OCS(=O)(=O)c2ccc(F)cc2F)c(Cl)c1` gave Nox1 inhibitor inactive, luminol inh ctr inactive and NOTCH agonist inactive.
`O=C(Nc1ccc(Cl)cc1)Oc1ccc(-c2csnn2)cc1` gave Nox1 inhibitor inactive, luminol inh ctr 102 and NOTCH agonist inactive.
For Cc1nn(-c2ccccc2)nc1CNC(=O)C1=Cc2ccccc2OC1 the results were Nox1 inhibitor inactive, luminol inh ctr inactive and NOTCH agonist 2.3.
`COc1ccc(OC)c(S(=O)(=O)c2ccc([N+](=O)[O-])cc2Cl)c1` gave Nox1 inhibitor 89, luminol inh ctr inactive and NOTCH agonist inactive.
Screening O=C(Cc1ccc([N+](=O)[O-])cc1)Nc1nccs1 returned Nox1 inhibitor inactive, luminol inh ctr inactive and NOTCH agonist 3.0.
NS(=O)(=O)c1ccc(NNC(=O)c2c(F)cccc2Cl)cc1 was read as Nox1 inhibitor 81, luminol inh ctr inactive and NOTCH agonist inactive.
COc1cc(CCC(=O)NNC(=S)Nc2ccc(F)cc2)cc(OC)c1OC was read as Nox1 inhibitor inactive, luminol inh ctr 92 and NOTCH agonist inactive.
COc1ccc(CCNC(=O)c2cccs2)cc1OC was read as Nox1 inhibitor inactive, luminol inh ctr inactive and NOTCH agonist inactive.
COc1cc2ncnc(NNC(=O)c3cccs3)c2cc1OC was read as Nox1 inhibitor 86, luminol inh ctr inactive and NOTCH agonist inactive.
`O=[N+]([O-])c1cnc(Sc2n[nH]c(-c3cccs3)n2)s1` gave Nox1 inhibitor inactive, luminol inh ctr inactive and NOTCH agonist inactive.
`O=[N+]([O-])c1ccc(-c2nc(-c3ccc(-c4csnn4)cc3)no2)cc1` gave Nox1 inhibitor inactive, luminol inh ctr inactive and NOTCH agonist inactive.
Screening Cn1ncc2c(NCCO)ncnc21 returned Nox1 inhibitor inactive, luminol inh ctr inactive and NOTCH agonist inactive.
NC(=O)/C(=C\c1cccs1)c1ccsc1 was read as Nox1 inhibitor inactive, luminol inh ctr inactive and NOTCH agonist inactive.
`O=c1c2c(-c3ccc([N+](=O)[O-])cc3)onc2n(-c2ccccc2)c(=O)n1-c1ccccc1` gave Nox1 inhibitor 94, luminol inh ctr inactive and NOTCH agonist inactive.
CN(NC=C(C#N)C#N)c1ccccc1[N+](=O)[O-] was read as Nox1 inhibitor 104, luminol inh ctr inactive and NOTCH agonist inactive.
NS(=O)(=O)c1ccc(NNC(=O)c2cccs2)cc1 was read as Nox1 inhibitor inactive, luminol inh ctr inactive and NOTCH agonist inactive.
O=C(c1cccs1)N1CCC(n2cccc2)CC1 was read as Nox1 inhibitor inactive, luminol inh ctr inactive and NOTCH agonist inactive.
Cn1c(C(F)(F)F)nnc1S(=O)(=O)Cc1ccc(-c2csnn2)cc1 was read as Nox1 inhibitor inactive, luminol inh ctr inactive and NOTCH agonist inactive.
O=C(Cc1ccc([N+](=O)[O-])cc1)Nc1c(F)cccc1F was read as Nox1 inhibitor inactive, luminol inh ctr inactive and NOTCH agonist inactive.
`O=C1CC(Nc2ccccc2)C=C1Nc1ccccc1` (centres undefined) gave Nox1 inhibitor inactive, luminol inh ctr inactive and NOTCH agonist inactive.
For O=C(NC1CCCCC1)Sc1ccccc1 the results were Nox1 inhibitor inactive, luminol inh ctr inactive and NOTCH agonist inactive.
Screening COc1cc(-c2n[nH]c(=S)n2-c2ccccc2Cl)cc(OC)c1OC returned Nox1 inhibitor inactive, luminol inh ctr 95 and NOTCH agonist inactive.
For COc1cc(-c2n[nH]c(=S)n2C2CCCCC2)cc(OC)c1OC the results were Nox1 inhibitor inactive, luminol inh ctr 87 and NOTCH agonist inactive.
For Cc1ccc(N(C)NC=C(C#N)C#N)nn1 the results were Nox1 inhibitor inactive, luminol inh ctr inactive and NOTCH agonist inactive.
Screening COc1ccc(-c2n[nH]c(=S)n2-c2ccccc2Cl)cc1 returned Nox1 inhibitor inactive, luminol inh ctr inactive and NOTCH agonist inactive.
`COC(=O)c1sccc1N/C=C(\C#N)C(=O)c1ccccc1` gave Nox1 inhibitor inactive, luminol inh ctr inactive and NOTCH agonist inactive.
For COc1cccc(C2Nc3ccccc3C(=O)N2NS(=O)(=O)c2ccc(C)cc2)c1O (centres undefined) the results were Nox1 inhibitor inactive, luminol inh ctr 99 and NOTCH agonist inactive.
Screening O=C(Cc1ccccc1I)OCC(=O)c1ccc(Br)cc1 returned Nox1 inhibitor inactive, luminol inh ctr inactive and NOTCH agonist inactive.
Screening Cc1c2c(=O)n(C)ncc2c(-c2ccccc2)n1-c1ccc([N+](=O)[O-])cc1 returned Nox1 inhibitor inactive, luminol inh ctr inactive and NOTCH agonist inactive.
COc1ccc(C#N)c(C(=O)O)c1 was read as Nox1 inhibitor inactive, luminol inh ctr inactive and NOTCH agonist inactive.
For Nc1ccccc1Sc1ccc(Cl)cc1[N+](=O)[O-] the results were Nox1 inhibitor inactive, luminol inh ctr inactive and NOTCH agonist inactive.
`O=C(Oc1ccc(-c2csnn2)cc1)c1ccc([N+](=O)[O-])o1` gave Nox1 inhibitor inactive, luminol inh ctr 101 and NOTCH agonist inactive.
Cc1csc2c(N3CCN(C(=O)c4ccc(Cl)cc4)CC3)ncnc12 was read as Nox1 inhibitor inactive, luminol inh ctr inactive and NOTCH agonist inactive.
For CSc1s[s+]c(SC)c1-c1ccccc1 the results were Nox1 inhibitor inactive, luminol inh ctr inactive and NOTCH agonist inactive.
Screening Cc1cncc(C(=O)NN)c1 returned Nox1 inhibitor inactive, luminol inh ctr inactive and NOTCH agonist inactive.
Screening COC(=C(C#N)C#N)c1c(-c2ccccc2)noc1C returned Nox1 inhibitor inactive, luminol inh ctr inactive and NOTCH agonist inactive.
`Cc1cc(C(=O)NNS(=O)(=O)c2cccc3cccnc23)nn1C(C)(C)C` gave Nox1 inhibitor inactive, luminol inh ctr inactive and NOTCH agonist 3.2.
Screening Nc1ccccc1Sc1ccc(-c2cnc3ccccc3n2)cc1[N+](=O)[O-] returned Nox1 inhibitor inactive, luminol inh ctr 98 and NOTCH agonist inactive.
CCOC(=O)NC(=S)NCCCn1ccnc1 was read as Nox1 inhibitor inactive, luminol inh ctr inactive and NOTCH agonist inactive.
Screening COc1cc(CCC(=O)NNC(=O)C(F)(F)F)cc(OC)c1OC returned Nox1 inhibitor inactive, luminol inh ctr inactive and NOTCH agonist inactive.
Screening CC(C)(C)C(=O)Oc1ccc(-c2csnn2)cc1 returned Nox1 inhibitor inactive, luminol inh ctr inactive and NOTCH agonist inactive.
For Cc1ccc(S(=O)(=O)NC(=O)NCC2CCN(S(=O)(=O)c3ccccc3)CC2)cc1 the results were Nox1 inhibitor inactive, luminol inh ctr inactive and NOTCH agonist inactive.
COc1ccc(N(C)CC(=O)O)c(C(=O)O)c1 was read as Nox1 inhibitor 97, luminol inh ctr inactive and NOTCH agonist inactive.
For S=c1[nH]nc(-c2ccccc2Cl)n1C1CCCCC1 the results were Nox1 inhibitor inactive, luminol inh ctr inactive and NOTCH agonist inactive.
